Inconclusive results are not listed. Calls of active or inactive are those of the source. Unless noted, calls come from the whole dose curve; as a rule, active = well fitted curve in the direction sought with a large enough effect; inconclusive = small, poorly fitted or top-dose-only effect, or another doubt; inactive = no such curve, though single readings can be large; an effect the other way counts as inactive or inconclusive.
Assays:
[1] = molecular target: Cytochrome P450 3A4 (Homo sapiens) (UniProt P08684); assay: qHTS Assay for Activators of Cytochrome P450 3A4 (AID 885); note: nearly all actives have a fitted effect of over 65% in size
Chain of Cytochrome P450 3A4 (Homo sapiens) (P08684 whole entry, looked up): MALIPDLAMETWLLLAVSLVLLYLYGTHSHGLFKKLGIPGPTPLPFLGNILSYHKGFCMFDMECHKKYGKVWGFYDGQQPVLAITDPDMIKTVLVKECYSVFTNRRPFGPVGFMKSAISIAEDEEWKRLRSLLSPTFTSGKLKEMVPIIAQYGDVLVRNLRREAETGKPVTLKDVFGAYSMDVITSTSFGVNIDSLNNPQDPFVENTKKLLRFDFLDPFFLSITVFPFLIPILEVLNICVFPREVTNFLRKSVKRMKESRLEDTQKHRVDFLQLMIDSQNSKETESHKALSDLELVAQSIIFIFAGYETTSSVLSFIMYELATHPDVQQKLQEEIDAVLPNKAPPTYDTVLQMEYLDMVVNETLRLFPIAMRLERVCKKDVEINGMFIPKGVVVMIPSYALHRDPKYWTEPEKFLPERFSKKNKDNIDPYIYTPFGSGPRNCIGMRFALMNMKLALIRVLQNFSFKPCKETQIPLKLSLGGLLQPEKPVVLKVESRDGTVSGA
In short: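 Steps: enzyme/substrate mix dispensed; compound added, 10 min RT; NADPH regeneration solution added, 60 min RT; luciferin detection buffer stops reaction; 20 min later luminescence measured.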

[2] = qHTS Assay for Lipid Storage Modulators (AID 1519; calls by dose curve; for activity change, negative = inhibition: % is set by controls: 0 for no effect and ±100 for the full control effect); details: Drosophila S3 cells, BODIPY lipid droplet/cell ratio, laser cytometry, cells loaded with oleic acid
In short: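 Cells seeded at 5,000 per well were treated with compounds over a concentration series and loaded with oleic acid (400 uM, as added). Lipid droplet fluorescence (488 nm excitation, 500-530 nm channel) was read by laser-scanning cytometry and normalized to 20 uM Triacsin C.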

[3] = molecular target: DNA dC->dU-editing enzyme APOBEC-3G (Homo sapiens) (UniProt Q9HC16); assay: qHTS for inhibitors of Vif-A3G interactions: Validation (AID 588379); note: 0% is about no effect
Chain of DNA dC->dU-editing enzyme APOBEC-3G (Homo sapiens) (Q9HC16 whole entry, looked up): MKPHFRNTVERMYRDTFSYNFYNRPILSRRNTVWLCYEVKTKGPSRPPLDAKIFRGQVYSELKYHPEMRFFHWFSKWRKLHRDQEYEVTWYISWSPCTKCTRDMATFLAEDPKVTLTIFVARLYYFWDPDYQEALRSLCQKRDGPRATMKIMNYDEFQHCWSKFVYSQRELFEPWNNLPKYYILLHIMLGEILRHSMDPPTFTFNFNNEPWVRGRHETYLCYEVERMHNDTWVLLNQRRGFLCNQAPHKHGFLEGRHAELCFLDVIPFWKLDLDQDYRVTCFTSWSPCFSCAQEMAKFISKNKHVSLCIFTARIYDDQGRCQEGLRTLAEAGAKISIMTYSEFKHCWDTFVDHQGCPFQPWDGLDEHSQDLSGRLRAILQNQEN
In short: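 HeLa cells stably expressing Vif and A3G-eYFP, 700 cells/well, incubated overnight at 37 deg C, then exposed to compound overnight at 37 deg C. Inhibition of Vif-mediated degradation read as increased yellow fluorescence (Ex 488/Em 500-530) by laser-scanning cytometry.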

[4] = molecular target: Cytochrome P450 2C9 (Homo sapiens) (UniProt P11712); assay: qHTS Assay for Inhibitors and Substrates of Cytochrome P450 2C9 (AID 883); note: potency is the fitted concentration of half-maximal effect; nearly all actives have a fitted effect of over 60% in size
Chain of Cytochrome P450 2C9 (Homo sapiens) (P11712 whole entry, looked up): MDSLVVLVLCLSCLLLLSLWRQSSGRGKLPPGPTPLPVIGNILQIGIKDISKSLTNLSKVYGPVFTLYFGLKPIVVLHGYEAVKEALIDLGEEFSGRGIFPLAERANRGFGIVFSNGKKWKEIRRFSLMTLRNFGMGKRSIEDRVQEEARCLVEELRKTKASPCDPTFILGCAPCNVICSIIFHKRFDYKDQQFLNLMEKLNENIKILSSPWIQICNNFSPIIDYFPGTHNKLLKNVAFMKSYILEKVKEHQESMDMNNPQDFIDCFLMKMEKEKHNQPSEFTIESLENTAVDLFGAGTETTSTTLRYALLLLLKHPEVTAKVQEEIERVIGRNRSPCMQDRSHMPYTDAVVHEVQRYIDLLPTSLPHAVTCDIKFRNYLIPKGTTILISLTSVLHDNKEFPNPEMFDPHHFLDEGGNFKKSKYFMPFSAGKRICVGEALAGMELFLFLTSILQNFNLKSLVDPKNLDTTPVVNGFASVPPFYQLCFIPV
In short: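 CYP2C9 deoxyluciferin hydroxylation, 37C, 60 min with NADPH regeneration; 10nM enzyme, 100uM Luciferin-H (KM). Glo detection reagent stopped reaction; luminescence normalized to sulphaphenazole (57uM) full inhibition.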

[5] = molecular target: Cytochrome P450 3A4 (Homo sapiens) (UniProt P08684); assay: qHTS Assay for Inhibitors and Substrates of Cytochrome P450 3A4 (AID 884); note: potency is the fitted concentration of half-maximal effect; nearly all actives have a fitted effect of over 50% in size
In short: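 20 nM human CYP3A4 with 25 uM Luciferin-PPXE (at KM) in 200 mM KPO4, preincubated 10 min with compound; NADPH regeneration started a 60 min RT reaction. Luciferin detected by luminescence, normalized to 57 uM ketoconazole as full inhibition.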

[6] = molecular target: Cytochrome P450 2C19 (Homo sapiens) (UniProt P33261); assay: qHTS Assay for Inhibitors and Substrates of Cytochrome P450 2C19 (AID 899); note: potency is the fitted concentration of half-maximal effect; nearly all actives have a fitted effect of over 60% in size
Chain of Cytochrome P450 2C19 (Homo sapiens) (P33261 whole entry, looked up): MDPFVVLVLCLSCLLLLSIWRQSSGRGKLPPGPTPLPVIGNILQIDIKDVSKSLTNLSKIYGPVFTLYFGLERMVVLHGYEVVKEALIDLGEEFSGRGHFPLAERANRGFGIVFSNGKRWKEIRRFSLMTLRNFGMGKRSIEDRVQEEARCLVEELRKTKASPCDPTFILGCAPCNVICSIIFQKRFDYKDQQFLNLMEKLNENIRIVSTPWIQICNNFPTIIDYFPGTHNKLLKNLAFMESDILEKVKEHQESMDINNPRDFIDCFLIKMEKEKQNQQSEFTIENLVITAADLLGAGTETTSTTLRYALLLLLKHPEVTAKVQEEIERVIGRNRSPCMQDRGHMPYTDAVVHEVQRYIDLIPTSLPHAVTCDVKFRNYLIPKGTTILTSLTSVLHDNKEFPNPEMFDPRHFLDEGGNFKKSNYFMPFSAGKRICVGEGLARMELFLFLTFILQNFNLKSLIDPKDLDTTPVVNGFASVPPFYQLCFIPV
In short: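 In 50mM KPO4, the reaction held 5nM enzyme and KM-level (10uM) Luciferin-H EGE; it ran 60 min at 37C after NADPH regeneration and a 10 min compound preincubation. Luminescence values were scaled to 57uM ketoconazole as complete inhibition.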

[7] = Confirmation and Secondary Assay for Modulators of Hemoglobin Beta Chain Splicing at IVS2 705 locus (AID 930);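 note: HeLa cells stably expressing the EGFP-705 splicing reporter; GFP fluorescence per well restored by corrected splicing of the IVS2-705 intron in EGFP; % of control where 0% means no effect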
In short: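 Read-out: total peak GFP fluorescence per well (488 nm excitation, 500-520 nm emission) by laser-scanning cytometry. Cells: HeLa EGFP-705 splicing reporter, 2 days compound exposure in Optimem/2% FCS.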

[8] = measured here: cell count channel max response
[9] = measured here: lipid channel max response

Row | Structure (SMILES) | Potency [1] | activity change, negative = inhibition ([2]; at 57.5 µM (top of the series)) | max response [2, 8] | max response [2, 9] | outcome [3] | Potency [4] | Potency [5] | Potency [6] | activity change, negative = inhibition ([2]; at 25.7 µM (top of the series)) | Potency [7]
1 | CC1=C2C3OC(=O)[C@H](C)[C@H]3CC[C@@]2(C)C=CC1=O (some centres undefined) | inactive | 2.8% (inactive) | 25.6% | 29.5% | inactive |  |  |  |  | 
2 | COc1cc(CNC(=O)CCCC/C=C\C(C)C)ccc1O | inactive |  | -15.8% | -21% |  | 3.98 µM (active) | 7.94 µM (active) | 10 µM (active) | -6.95% (inactive) | 
3 | C=C1C([C@@]2(C)C(OC(C)=O)CC(=O)O[C@@](C)(COC(C)=O)C2CC(=O)OC)C(OC=O)C(OC(=O)C(OC(C)=O)C(C)CC)[C@]2(C)C(c3ccoc3)CC(=O)C12O (some centres undefined) | inactive | -5.86% (inactive) | 19% | 13.8% |  |  | 12.6 µM (active) |  |  | inactive
4 | CC1=CCCC2C1(C)CCC(C)C2(C)CC/C(C)=C/C[n+]1cn(C)c2c(N)ncnc21 (centres undefined) | inactive | 6.88% (inactive) | 2.19% | 13.1% |  |  | 31.6 µM (active) |  |  | inactive

Reference: PubChem BioAssay (NCATS)
